# CHX counter: counter-screen for Shiga toxin inhibitors: cycloheximide protein synthesis inhibition; max response, %; cell reporter, cycloheximide protein synthesis inhibition counterscreen; 300,000 compounds, 12% hits; AID 2314; in the data active = max response mostly above about 13%, no sharp cut-off; inactive = mostly below about 14%; note: read at 38.3 µM for the half of the compounds with a filed dose
# Shiga toxin inh: inhibitors of Shiga toxin in Vero cells; Vero cells, Shiga toxin protein synthesis inhibition reporter; 290,000 compounds, 9.2% hits; inhibition, % at 38.7 µM; AID 2315; in the data active = inhibition mostly above about 28%, no sharp cut-off; inactive = mostly below about 43%
# Pf growth 48h: inhibits P. falciparum growth in the first generation, 48 h; Potency, µM (titrated, usually from 28.7 µM), usual class: inhibitors; P. falciparum luciferase growth in erythrocytes, 48 h; 310,000 compounds, 5.9% hits
#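 Luciferase-expressing parasites in RBCs, 2% Hct / 0.1% parasitemia final; RPMI 1640 + 0.5% Albumax; 37 C, 5% CO2, one generation; luminescence read-out, lower signal = inhibition.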
# Pf growth 96h: P. falciparum growth inhibition at 96 hour, primary screen for plastid delayed-death inhibitors; P. falciparum luciferase reporter growth, 96 h; Potency, µM (doses to about 28.7 µM), most hits filed as inhibitors; AID 504834; 320,000 compounds, 6.9% hits
#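 Infected RBCs, 2% Hct / 0.05% parasitemia final; luciferase-reporter P. falciparum; cpd 96 h, 37 C, 5% CO2; luciferase detection reagent; luminescence.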
# Numbers stand for hits; 0 = inactive; ? = inconclusive; - = no result given; + = active, no number; [ ] = another dose, or the depositor's remark. Most compounds without a hit are left out; they make up all but 21% or so of the library. Unless noted, calls come from the whole dose curve; as a rule, active = well fitted inhibition curve with a large enough effect; inconclusive = small, poorly fitted or top-dose-only effect, or another doubt; inactive = no such curve, though single readings can be large or run the other way.
SMILES,CHX counter,Shiga toxin inh,Pf growth 48h,Pf growth 96h
O=C(c1ccco1)n1nc(-c2ccccc2)nc1NCc1ccco1,0,0,0,0
COc1ccc(CN(C)C(C)C(=O)Nc2ccc([N+](=O)[O-])cc2Cl)cc1OC (configuration not stated),0,0,?,12µM
Cc1ccc(SCCC(=O)Nc2cccc(N(C)S(C)(=O)=O)c2)cc1,0,0,-,0
O=C(NC1CC1)c1cc(=O)c2ccccc2o1,0,0,0,0
CC1(C)CC(=O)c2sc(NC(=O)c3ccc4ncsc4c3)nc2C1,24,62,0,0
Nc1nc2cc3ccccc3cc2[nH]c1=O,0,-,0,?
COC(=O)c1cnn(-c2ccc(C)c(C)c2)c1-n1cccc1,20.2,0,-,-
C/C(=N\Nc1ccc(Cl)c(C(=O)O)c1)c1ccccn1,94,138,0,0
CCC1c2ccc(C)n2CCN1C(=O)Nc1ccccc1OC (configuration not stated),15,29,?,0
COC(=O)N/N=C(\C)c1cccs1,10.7,0,0,0
O=C(COc1ccccc1)n1nc(-c2ccc(Cl)cc2)nc1NCc1ccco1,48,26,0,0
CC(c1ccon1)N(C)Cc1cn(C)nc1-c1cccc(Cl)c1 (configuration not stated),0,0,0,?
Cc1cc([N+](=O)[O-])ccc1NC(=O)CSc1nccc(=O)[nH]1,0,0,0,0
C#CCOCCOCCOCCNc1nc(N2CCN(C(=O)[C@H]([C@@H](C)CC)n3cc([C@@H](N)CO)nn3)CC2)nc(N2CCN(C(=O)[C@H](Cc3ccc(O)cc3)n3cc([C@@H](N)CC(C)C)nn3)CC2)n1,0,0,?,0
CCC[C@H](NC(=O)[C@H](CC(C)C)N(C)C(=O)CNC(=O)[C@@H](NC(=O)[C@H](Cc1ccccc1)NC(=O)[C@H](CCCCN)NC(=O)[C@@H](N)CC(=O)O)C(C)C)C(N)=O,0,0,-,-
Cc1ccnc(NS(=O)(=O)c2ccc(NC(=O)Cc3ccc(Br)cc3)cc2)n1,0,0,0,0
Cc1cc(C)nc(Nc2ccc(C)c([N+](=O)[O-])c2)n1,17,54,0,0
CCN(CC(=O)Nc1ccc(NC(C)=O)cc1)C(=O)CCCSc1nc2ccccc2[nH]1,-,-,0,0
CCOC(=O)Cc1cc(=O)[nH]c(/N=C(\N)Nc2ccc(C)cc2C)n1,0,0,-,0
Cc1ccc2c(c1)-c1ncc(C(=O)c3cc(Br)ccc3O)cc1CO2,0,0,1.65µM,?
CC(=O)NC(CC(=O)OCC(=O)Nc1ccc2c(c1)OCO2)c1ccccc1 (configuration not stated),0,0,0,0
O=C(CN1C(=O)c2ccccc2C1=O)NCCc1c[nH]c2ccccc12,0,0,0,5.2µM
Cc1ccnc2ccc(SC(F)(F)F)cc12,0,0,0,0
COc1cc(N/N=C/c2ccccc2O)ncn1,28.3,33.2,?,?
Cc1cccc(-n2c(/C=C/c3ccc([N+](=O)[O-])o3)nc3ccccc3c2=O)c1,0,0,?,0
SMILES,CHX counter,Shiga toxin inh,Pf growth 48h,Pf growth 96h
Cc1ccc(S(=O)(=O)/N=C2\C(=O)c3ccccc3C([O-])=C2n2cc[n+](CCC(C)C)c2)cc1,0,0,13µM,3.3µM
COc1ccc(C(=O)COC(=O)c2ccco2)cc1,43,50,0,0
Nc1c2c(nc3ccn(Cc4ccccc4)c(=O)c13)CCC2,0,0,-,2.9µM
COc1ccc(/C=N/Nc2nc(-c3cccnc3)nc3ccccc23)cc1OC,31,62,6.6µM,?
COc1cccc(-n2c(SCC(N)=O)nnc2-c2c[nH]c3ccccc23)c1,0,0,-,12µM
CC(C)Cn1cc(Cl)c(=O)n(CC(C)C)c1=O,0,0,0,0
COc1ccc(-c2nc(CCl)cs2)cc1,45,54,0,0
CC(=O)C1=C(C)NC(SCC(=O)Nc2nc3ccccc3s2)=C(C#N)C1c1ccc(Cl)cc1 (configuration not stated),21.6,0,7.38µM,6.57µM
COc1ccc(/C=N/Nc2ccccc2C(=O)O)cc1Cn1cc([N+](=O)[O-])cn1,45.6,56.1,?,0
OC1(c2ccccc2F)CCN(Cc2nnc(-c3ccccc3)o2)CC1,20.1,0,?,-
CC(C)C(c1nnnn1Cc1ccco1)N1CCN(C2CCCC2)CC1 (configuration not stated),0,0,0,0
O=C(O)c1cc(NC(=O)c2ccccc2[N+](=O)[O-])ccc1O,0,0,0,0
COc1cc(C(=O)NCc2ccc(S(N)(=O)=O)cc2)ccc1OCC(=O)N1CCOCC1,-,-,0,0
COc1ccc(C(=O)NCc2nnc(SCC(=O)NCc3ccco3)o2)cc1,0,0,0,?
CC(C)C[C@H](NC(=O)CNC(=O)[C@H](CCC(N)=O)NC(=O)[C@H](Cc1ccc(O)cc1)NC(=O)[C@@H](NC(=O)[C@H](Cc1ccc(O)cc1)NC(=O)CNC(=O)[C@@H](N)CCCN=C(N)N)C(C)C)C(=O)O,0,0,-,-
CC(=O)N1CCc2cc(S(=O)(=O)NCCC(=O)NC3CCCc4ccccc43)ccc21 (configuration not stated),0,0,12µM,0
Cc1cccc(NS(=O)(=O)c2ccc(C(=O)NCC3(N4CCCCC4)CCCCC3)cc2)c1C,-,-,2.6µM,0
CN1CCc2nc3ccccc3c(C(=O)OCC(=O)N(CCC#N)c3ccccc3)c2C1,0,0,?,13.1µM
NC(=O)C1CCN(C2=C(NS(=O)(=O)c3ccccc3)C(=O)c3ccccc3C2=O)CC1,0,0,?,?
CCC(C)(C)C(=O)Nc1ncc(S(=O)(=O)c2ccc([N+](=O)[O-])cc2)s1,0,0,8.28µM,2.94µM
Cc1nn(-c2ccccc2)c(N)c1N=Nc1ccc2ccccc2c1,39,56,0,0
O=C(Nc1ccc(Cl)c(C(F)(F)F)c1)c1ccncc1,0,0,0,0
Cc1ccc2nc(SCn3nnc4ccccc4c3=O)[nH]c2c1,65.2,98.3,0,0
Cc1cc(OCc2cc(C(=O)NCc3csc(C(C)C)n3)no2)cc(C)c1Cl,20,0,0,0
COc1ccc(-c2cc(-c3ccc(OC)cc3)nc(-c3ccc4c(c3)NC(=O)CO4)c2)cc1,0,0,?,-
SMILES,CHX counter,Shiga toxin inh,Pf growth 48h,Pf growth 96h
COc1ccccc1-c1cc(-c2cc(Cl)ccc2O)n[nH]1,17,0,0,0
COc1ccc(CNCc2cccc3ccccc23)cc1,0,0,0,?
C=CCOc1ccc(/C=C(\C#N)C(=O)Nc2ccccn2)cc1OC,0,0,0,0
COc1ccc(C2/C=C\CN(C(=O)CC(C)(C)C)C(C)C(=O)N2Cc2ccc(F)cc2)cc1 (configuration not stated),0,0,-,-
COC(=O)N1C(=O)[C@@](c2ccccc2)(C2CCCC2)N1C(=O)OC,18,0,0,0
COc1cc(F)c(S(=O)(=O)N2CCN(S(=O)(=O)c3ccc4c(c3)OCCO4)CC2)c(F)c1,0,0,-,-
CCOC(=O)C1(Cc2ccc(Cl)cc2)CCN(C(=O)c2ccoc2)CC1,0,0,0,?
Cc1nn(Cc2c(F)c(F)c(F)c(F)c2F)c(C)c1NC(=O)c1ccc(COc2ccc(Cl)cc2Cl)o1,0,0,0,?
COc1ccc(Cn2nnc(C(=O)Nc3ccc4c(c3)OCCO4)c2N)cc1Br,17,0,0,12µM
O=C(Cc1cccs1)Nc1nc2c(s1)CCCC2,54,132,0,0
CC(=O)N1CCN(C(=O)COC(=O)COc2c(C)cc(C)cc2C)CC1,-,-,0,0
Cc1ccc(CN2CCC(n3nccc3NC(=O)CCOc3ccccc3)CC2)cc1C,0,0,?,?
